The results in this text go back to PubChem BioAssay (Tox21).

Assay [1] is described as follows: qHTS assay to identify small molecule antagonists of the estrogen related receptor (ERR) signaling pathway from Tox21 library - cell viability counter screen (AID 1224834). Note: nearly all actives have a fitted effect of over 30% in size. The method in brief:
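ERR reporter cells were plated 6 h before compound addition, then exposed to test compounds in DMSO for 17.5 h at 37 C. Viability was read as CellTiter-Fluor fluorescence after a 30-minute incubation at 37 C.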
A general note: Quantitative high-throughput screening tests each substance at several concentrations.

The target in assay [2] is Luciferin 4-monooxygenase (Photinus pyralis) (UniProt P08659). The assay is described as follows: qHTS assay to identify small molecule inhibitors of firefly luciferase (AID 1224835). Note: nearly all actives have a fitted effect of over 25% in size. The method in brief: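 Quantitative HTS format; KM concentrations of both substrates. Purified P. pyralis FLuc activity quantified from luminescence images.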
Sequence of Luciferin 4-monooxygenase (Photinus pyralis) (P08659 whole entry, looked up): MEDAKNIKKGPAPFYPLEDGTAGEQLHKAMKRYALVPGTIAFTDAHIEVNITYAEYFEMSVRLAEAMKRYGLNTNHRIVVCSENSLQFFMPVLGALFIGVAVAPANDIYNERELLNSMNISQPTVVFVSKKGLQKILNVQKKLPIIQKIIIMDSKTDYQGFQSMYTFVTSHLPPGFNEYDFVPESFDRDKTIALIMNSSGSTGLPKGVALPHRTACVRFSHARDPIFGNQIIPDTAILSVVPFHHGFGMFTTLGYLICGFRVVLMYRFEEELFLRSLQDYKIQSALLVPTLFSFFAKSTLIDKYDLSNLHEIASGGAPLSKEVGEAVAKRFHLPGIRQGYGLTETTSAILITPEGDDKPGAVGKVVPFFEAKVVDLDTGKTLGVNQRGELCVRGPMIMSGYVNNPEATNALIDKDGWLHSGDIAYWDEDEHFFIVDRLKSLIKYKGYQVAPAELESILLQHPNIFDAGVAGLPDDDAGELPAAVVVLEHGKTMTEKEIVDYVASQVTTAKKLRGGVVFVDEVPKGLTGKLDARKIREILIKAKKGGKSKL
Assay [3] is described as follows: qHTS assay to identify small molecule agonists of the constitutive androstane receptor (CAR) signaling pathway - cell viability counter screen (AID 1224836). Note: nearly all actives have a fitted effect of over 45% in size. The method in brief:
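Counter screen multiplexed with the CAR reporter readout: HepG2 cells co-transfected with hCAR and the CYP2B6-2.2kb construct receive a 15-concentration compound series and 0.75 uM PK11195 (final), then CellTiter-Fluor fluorescence is read after 23 h.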

Assay [4] has as its target Nuclear receptor subfamily 1 group I member 3 (Homo sapiens) (UniProt Q14994). The assay can be described thus: qHTS assay to identify small molecule antagonists of the constitutive androstane receptor (CAR) signaling pathway (AID 1224838). Note: nearly all actives have a fitted effect of over 40% in size. In a few lines:
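HepG2 cells stably co-transfected with hCAR and a CYP2B6-2.2kb luciferase reporter were seeded 4 h before compound addition at 15 concentrations. Cells were stimulated with 50 nM CITCO (final) for 24 h at 37 C; luciferase luminescence was then read.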

The target is the same in assay [5]. The assay can be described thus: qHTS assay to identify small molecule agonists of the constitutive androstane receptor (CAR) signaling pathway (AID 1224839). Note: nearly all actives have a fitted effect of over 15% in size. Note: potency is the fitted concentration of half-maximal effect. In a few lines:
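A 15-concentration quantitative screen uses HepG2 cells co-transfected stably with human CAR and CYP2B6-2.2kb reporter. Treatment lasts 24 h with 0.75 uM PK11195 final present; ONE-Glo luminescence is the signal.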

Assay [6] can be described thus: qHTS assay to identify small molecule antagonists of the estrogen related receptor signaling pathway with the pleiotropic PPARgamma coactivator (PGC) from Tox21 10K library - cell viability counter screen (AID 1224840; active = well fitted cell-killing curve with a large enough effect in the repeat runs, not every such curve was filed as active; note: nearly all actives have a fitted effect of over 40% in size). The method in brief:
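PGC/ERR cells were seeded at 2,000 cells/well and left 6 hours at 37 C/5% CO2 before pin-tool addition of compounds in DMSO. After 17.5 hours at 37 C, CellTiter-Fluor was added and fluorescence read 30 minutes later.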

A short description of assay [7]: qHTS assay to identify small molecule antagonists of the estrogen related receptor signaling pathway with the pleiotropic PPARgamma coactivator (PGC) from Tox21 10K library (AID 1224841; call rule not given here; note: actives are mostly falling curves and most rising ones were filed inactive; nearly all actives have a fitted effect of over 50% in size). In a few lines: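 PGC/ERR reporter cells were seeded at 2,000 cells/well and held 6 hours at 37 C/5% CO2 before pin-tool addition of compounds in DMSO. After 18 hours at 37 C, One-Glo was added and luminescence read after 30 minutes at room temperature.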

A short description of assay [8]: qHTS assay to identify small molecule agonists of the estrogen related receptor signaling pathway with the pleiotropic PPARgamma coactivator (PGC) from Tox21 10K library (AID 1224842). Note: nearly all actives have a fitted effect of over 15% in size. The method in brief:
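PGC/ERR reporter cells (NTP line) were seeded 2,000 per well, rested 6 h at 37 C/5% CO2, then pin-dosed with compounds in DMSO for 18 h at 37 C; luciferase read by One-Glo luminescence after 30 min at room temperature.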

Assay [9] in a line: qHTS assay to identify small molecule agonists of the hypoxia (HIF-1) signaling pathway - cell viability counter screen (AID 1224844; calls by dose curve; note: nearly all actives have a fitted effect of over 50% in size). In a few lines: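 HRE-bla ME-180 cells in medium with 0.5% dialyzed FBS were preincubated 5 hrs at 37C, exposed to compounds for 17 hrs, then viability was read as CellTiter-Glo luminescence after 30 min at room temperature, in the reporter wells.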

The nature of assay [10]: qHTS assay to identify small molecule agonists of H2AX (AID 1224845; active = well fitted activation curve with a large enough effect in the signal ratio in the repeat runs, not every such curve was filed as active; the % refers to the signal ratio). The method in brief: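 Wild-type CHO-K1 cells plated overnight, then exposed 3 hr at 37C to compounds at 15 concentrations (0.76% DMSO). Lysed, then HTRF anti-pH2AX(S139)-cryptate/anti-H2AX-d2 detection after 24 hr at room temperature; emissions 665 and 620 nm.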
A short description of assay [11]: qHTS assay to identify small molecule agonists of the hypoxia (HIF-1) signaling pathway (AID 1224846; active = well fitted activation curve with a large enough effect in the signal ratio in the repeat runs, not every such curve was filed as active; the % refers to the signal ratio). In a few lines:
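HRE-bla ME-180 cells (beta-lactamase reporter under hypoxia response element) were plated at 2,000 cells/well in medium with 0.5% dialyzed FBS, rested 5 hrs, then given compounds in DMSO for 17 hrs at 37C, 5% CO2. Reporter induction was read with CCF4-AM FRET substrate.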

A short description of assay [12]: qHTS assay to identify small molecule agonists of H2AX - cell viability counter screen (AID 1224847; calls by dose curve; note: top concentration of the series differs between compounds; nearly all actives have a fitted effect of over 30% in size). In a few lines: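 We seed wild-type CHO-K1 cells overnight, treat them for 3 hr at 37C with compounds in 15-concentration series, and quantify remaining viability by CellTiter-Glo luminescence.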
Assay [13] can be described thus: qHTS assay to identify small molecule antagonists of the estrogen related receptor (ERR) signaling pathway from Tox21 library (AID 1224848). Note: nearly all actives have a fitted effect of over 50% in size. In a few lines: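 Screening used an ERR reporter line supplied by NTP, exposed for 18 h at 37 C to library compounds delivered in DMSO. Signal was luciferase luminescence developed with ONE-Glo at room temperature for 30 min.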

Assay [14] in a line: qHTS RealTime-Glo MT Cell Viability Assay in HepG2 cells - 24 hour (AID 1224867). Note: nearly all actives have a fitted effect of over 50% in size. In a few lines: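 Luminescence read-out: viable HepG2 cells reduce a prosubstrate to a NanoLuc substrate, giving a signal proportional to live cell number. Reads taken at 0, 8, 16, 24, 32 and 40 h of compound exposure at 37 C.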
The nature of assay [15]: qHTS RealTime-Glo MT Cell Viability Assay in HEK293 cells - 32 hour (AID 1224868). The method in brief:
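Nonlytic real-time viability readout: viable cells convert prosubstrate to NanoLuc substrate, giving luminescence proportional to live cell number. HEK293, 600 cells/well, compound added after 5 h, continuous culture at 37 C.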

Assay [16] can be described thus: qHTS assay to identify small molecule agonists of the estrogen related receptor (ERR) signaling pathway from Tox21 library (AID 1224849; calls by dose curve; note: nearly all actives have a fitted effect of over 15% in size). Conditions: ERR reporter cell line, ONE-Glo luciferase, 18 h; at 92.4 µM (top of the series) unless noted. The method in brief: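 ERR reporter cell line (NTP) seeded, rested 6 h at 37 C/5% CO2, then pinned with Tox21 compounds in DMSO. After 18 h at 37 C, ONE-Glo luciferase luminescence was read following 30 min at room temperature.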

Assay [17] in a line: A CellTox Green Cytotoxicity Assay to monitor cytotoxicity in HEK293 cells - 0 hour (AID 1224869). Note: nearly all actives have a fitted effect of over 50% in size. The method in brief:
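HEK293 cells premixed with CellTox Green dye were seeded at 600 cells/well and left 5 h at 37 C/5% CO2 before pin transfer of 23 nL compound in DMSO. Fluorescence from dye bound to dead-cell DNA was read during 40 h treatment.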

Assay [18] in a line: qHTS assay to identify small molecule antagonists of the constitutive androstane receptor (CAR) signaling pathway - cell viability counter screen (AID 1224837). Note: nearly all actives have a fitted effect of over 45% in size. In a few lines:
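HepG2 cells stably expressing hCAR and a CYP2B6-2.2kb reporter were plated and pre-incubated 4 hr at 37 C/5% CO2, then given compounds at 15 concentrations plus 50 nM CITCO (final). After 23 hr, viability was read by CellTiter-Fluor fluorescence.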

For assay [19], the target named is Thyrotropin receptor (Homo sapiens) (UniProt P16473). The assay is described as follows: qHTS assay to identify small molecule agonists of the thyroid stimulating hormone receptor (TSHR) signaling pathway (AID 1224843; calls by dose curve; note: nearly all actives have a fitted effect of over 45% in size). The method in brief: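 Cell line HEK293 with TSHR; density 800/well. Exposure 30 min RT. Readout HTRF cAMP (cAMP-d2/anti-cAMP-cryptate), 1 h RT before reading.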
Sequence of Thyrotropin receptor (Homo sapiens) (P16473 whole entry, looked up): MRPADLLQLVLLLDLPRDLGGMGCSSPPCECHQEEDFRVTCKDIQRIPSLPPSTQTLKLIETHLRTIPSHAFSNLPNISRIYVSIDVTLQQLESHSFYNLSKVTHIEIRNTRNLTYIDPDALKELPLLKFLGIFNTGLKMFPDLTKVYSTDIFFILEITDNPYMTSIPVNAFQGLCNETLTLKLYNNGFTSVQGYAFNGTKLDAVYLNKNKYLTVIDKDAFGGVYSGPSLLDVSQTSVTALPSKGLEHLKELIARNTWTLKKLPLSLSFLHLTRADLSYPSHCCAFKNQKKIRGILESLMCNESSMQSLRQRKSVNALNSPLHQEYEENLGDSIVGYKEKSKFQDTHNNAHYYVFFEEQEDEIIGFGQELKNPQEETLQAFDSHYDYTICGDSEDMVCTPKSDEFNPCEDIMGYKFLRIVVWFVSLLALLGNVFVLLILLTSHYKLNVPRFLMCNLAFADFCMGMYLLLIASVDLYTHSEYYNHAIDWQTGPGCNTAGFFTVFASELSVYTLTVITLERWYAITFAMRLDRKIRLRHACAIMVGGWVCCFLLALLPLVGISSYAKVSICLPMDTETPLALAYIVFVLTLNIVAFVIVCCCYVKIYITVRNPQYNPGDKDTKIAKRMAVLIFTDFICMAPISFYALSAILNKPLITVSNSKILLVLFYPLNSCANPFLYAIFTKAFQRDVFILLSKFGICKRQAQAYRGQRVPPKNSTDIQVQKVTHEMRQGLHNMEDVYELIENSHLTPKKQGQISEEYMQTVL

The nature of assay [20]: qHTS RealTime-Glo MT Cell Viability Assay in HepG2 cells - 40 hour (AID 1224870). Note: nearly all actives have a fitted effect of over 50% in size. The method in brief: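 HepG2 cells mixed with RealTime-Glo MT reagents (NanoLuc plus cell-permeant prosubstrate) were seeded at 600 cells/well, incubated 5 h at 37 C/5% CO2, then pinned with compounds in DMSO; nonlytic luminescence tracked viability during 40 h treatment.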

Values joined by “and” are separate entries in the source; they are usually repeats but may differ in a detail not shown here. Equal entries are not always repeated. Inconclusive results are not listed. Some structures have more than one record in an assay (separate samples or runs), and their calls can disagree. Active and inactive are the calls of the source. Unless noted, calls come from the whole dose curve; as a rule, active = well fitted curve in the direction sought with a large enough effect in the repeat runs; inconclusive = weak or mixed curves; inactive = no such curve, though single readings can be large; an effect the other way counts as inactive or inconclusive.
% is set by controls: 0 for no effect and ±100 for the full control effect.

Sequence of Nuclear receptor subfamily 1 group I member 3 (Homo sapiens) (Q14994 whole entry, looked up): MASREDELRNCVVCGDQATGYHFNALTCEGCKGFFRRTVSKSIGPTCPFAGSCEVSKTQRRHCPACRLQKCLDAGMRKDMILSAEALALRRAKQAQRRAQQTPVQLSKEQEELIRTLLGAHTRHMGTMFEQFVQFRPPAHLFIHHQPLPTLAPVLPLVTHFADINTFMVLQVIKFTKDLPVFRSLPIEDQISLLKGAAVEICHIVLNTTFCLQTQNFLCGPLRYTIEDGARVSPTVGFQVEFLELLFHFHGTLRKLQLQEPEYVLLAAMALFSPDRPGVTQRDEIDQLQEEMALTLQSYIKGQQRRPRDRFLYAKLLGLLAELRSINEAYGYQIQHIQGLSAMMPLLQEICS

As to `CC/C=C\CC/C=C/CO`, the Potency entry in assay [1], in assay [2], in assay [3], in assay [4], in [5] and in assay [6] was “inactive” each time. Also, the Potency entry in assay [7], in [9], in [12], in [13], in assay [14] and in [15] was “inactive” in each case. Also, the outcome in assay [8], in [10] and in assay [11] was inactive.
For the compound `COC(C)(C)CCCC(C)CC=O` (configuration not stated), the Potency entry in assay [1], in assay [2], in assay [3], in assay [4], in assay [5] and in assay [7] was “inactive” in each case. Besides, the Potency entry in assay [9], in [13], in assay [14], in assay [15] and in assay [17] was “inactive” each time. Besides, the outcome in assay [8] and in [10] was inactive. In addition, the activity change, positive = activation in assay [16] was 8.65% (inactive).
As for `CCOC(=O)c1cccc(N)c1`, the Potency entry in assay [2], in assay [3], in assay [18], in assay [4], in [5] and in [6] was “inactive” in each case. Moreover, the Potency result in [7], in assay [19], in assay [9], in [12], in assay [13] and in assay [14] was “inactive” in each case. The Potency entry in assay [15], in assay [17] and in assay [20] was “inactive” throughout. For the same compound, the outcome in assay [8] and in assay [10] was inactive. Further, the activity change, positive = activation in assay [16] is -2.77% [at 42.5 µM] (inactive).
As for `CC[N+](C)(C)c1cccc(O)c1`, the Potency result in [1], in assay [3], in [18], in assay [4], in [5] and in assay [19] was “inactive” throughout. Moreover, the Potency result in assay [9], in [12], in assay [14], in assay [15], in assay [17] and in [20] was “inactive” throughout. In addition, the result in [10] was inactive.
In the case of `NCCc1cnc[nH]1`, the Potency entry in assay [1], in assay [3], in assay [18], in assay [4], in assay [6] and in [19] was “inactive” throughout. The Potency entry in assay [9], in assay [12], in assay [14], in [15] and in [20] was “inactive” each time. In assay [10], the call was inactive.
Take `COC(=O)c1c(Cl)c(Cl)c(C(=O)OC)c(Cl)c1Cl`: the Potency entry in assay [1], in assay [2], in assay [3], in assay [4], in assay [6] and in [7] was “inactive” in each case. The Potency entry in [9], in [13], in [14], in assay [17] and in assay [20] was “inactive” throughout. Also, the Potency in assay [5] was 54.5 µM (active) and 8.63 µM (active). In addition, the call in assay [8] and in assay [11] was inactive. For the same compound, the activity change, positive = activation in assay [16] was 4.6% (inactive) and 15.8% (active).
For `NS(=O)(=O)c1cc2c(cc1Cl)NC(C1CC3C=CC1C3)NS2(=O)=O` (configuration not stated), the Potency result in [1], in assay [2], in assay [3], in assay [4], in assay [5] and in assay [9] was “inactive” throughout. Also, the Potency entry in [12], in assay [14], in assay [15] and in assay [20] was “inactive” throughout. For the same compound, in [10], the compound was called inactive.
As for `OCCOc1ccc(OCCO)cc1`, the Potency result in assay [2], in assay [3], in assay [18], in assay [4], in assay [5] and in [6] was “inactive” in each case. Also, the Potency entry in assay [7], in assay [19], in assay [9], in assay [12], in [13] and in assay [14] was “inactive” each time. Moreover, the Potency result in [15], in [17] and in assay [20] was “inactive” throughout. For the same compound, the outcome in assay [8], in assay [10] and in assay [11] was inactive. Further, the activity change, positive = activation in assay [16] was 2.76% (inactive).
